High-throughput results: PubChem, National Center for Advancing Translational Sciences (NCATS)
In the library only some 3% were active in any assay of this set; here they are far more common.
KDM5B inh: KDM5B demethylase inhibition; KDM5B demethylase, FDH-coupled NADH fluorescence (FDH is formaldehyde dehydrogenase); Q9UGL1; Potency, µM (series often up to 57.7 µM), actives largely listed as inhibitors; actives 2.6% (n = 220,000); note: potency is the fitted concentration of half-maximal effect; 0% is about no effect; nearly all actives have a fitted effect of over 70% in size
Target sequence (Q9UGL1 whole entry, looked up): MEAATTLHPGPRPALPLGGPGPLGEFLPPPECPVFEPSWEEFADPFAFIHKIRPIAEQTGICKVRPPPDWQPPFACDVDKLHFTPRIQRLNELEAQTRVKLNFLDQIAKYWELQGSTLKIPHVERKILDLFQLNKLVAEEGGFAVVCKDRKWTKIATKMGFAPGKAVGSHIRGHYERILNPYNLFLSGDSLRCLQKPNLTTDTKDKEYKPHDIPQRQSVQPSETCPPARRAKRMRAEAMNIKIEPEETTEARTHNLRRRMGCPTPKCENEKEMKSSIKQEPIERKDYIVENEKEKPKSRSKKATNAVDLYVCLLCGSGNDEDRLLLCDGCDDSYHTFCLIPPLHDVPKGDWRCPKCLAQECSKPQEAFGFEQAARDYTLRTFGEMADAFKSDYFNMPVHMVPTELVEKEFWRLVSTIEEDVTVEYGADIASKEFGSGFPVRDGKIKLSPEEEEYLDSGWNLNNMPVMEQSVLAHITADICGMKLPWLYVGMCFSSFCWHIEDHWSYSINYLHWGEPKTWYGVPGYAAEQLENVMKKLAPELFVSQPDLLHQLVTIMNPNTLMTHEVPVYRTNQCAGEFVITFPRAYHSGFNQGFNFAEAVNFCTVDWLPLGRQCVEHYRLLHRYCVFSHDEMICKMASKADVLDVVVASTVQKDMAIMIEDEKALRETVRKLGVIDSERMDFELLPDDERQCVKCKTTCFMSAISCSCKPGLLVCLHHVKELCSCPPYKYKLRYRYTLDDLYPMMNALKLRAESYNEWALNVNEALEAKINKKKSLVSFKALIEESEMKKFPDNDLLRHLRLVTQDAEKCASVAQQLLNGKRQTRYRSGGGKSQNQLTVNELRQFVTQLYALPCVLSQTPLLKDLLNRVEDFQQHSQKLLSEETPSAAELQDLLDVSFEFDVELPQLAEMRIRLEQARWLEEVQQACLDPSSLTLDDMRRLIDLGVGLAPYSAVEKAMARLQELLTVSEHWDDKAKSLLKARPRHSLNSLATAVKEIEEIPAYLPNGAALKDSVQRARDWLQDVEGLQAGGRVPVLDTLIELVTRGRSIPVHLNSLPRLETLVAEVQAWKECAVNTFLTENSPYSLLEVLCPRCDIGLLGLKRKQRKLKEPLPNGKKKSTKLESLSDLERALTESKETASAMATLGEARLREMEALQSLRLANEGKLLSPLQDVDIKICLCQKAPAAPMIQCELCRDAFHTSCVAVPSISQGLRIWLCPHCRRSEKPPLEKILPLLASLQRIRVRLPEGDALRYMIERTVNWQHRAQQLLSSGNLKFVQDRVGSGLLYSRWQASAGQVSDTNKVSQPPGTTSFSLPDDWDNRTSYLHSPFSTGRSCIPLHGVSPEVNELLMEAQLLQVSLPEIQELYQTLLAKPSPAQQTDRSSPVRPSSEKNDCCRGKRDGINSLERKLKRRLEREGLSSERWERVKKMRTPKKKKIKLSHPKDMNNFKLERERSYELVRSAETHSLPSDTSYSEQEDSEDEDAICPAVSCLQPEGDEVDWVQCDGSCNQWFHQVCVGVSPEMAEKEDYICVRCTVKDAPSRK
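Coupled FDH/NAD⁺ fluorescence readout. KDM5BΔAP 200 nM final; compound titration, 10 min RT preincubation; substrate mix 12.5 µM H3K4me3, 25 µM 2-OG, 50 µM Fe(II), 100 µM ascorbate, 0.25 mM NAD⁺, 0.25 U/mL FDH; ΔRFU over 30 min.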
IP6K1 inhibitor: blocks human inositol hexakisphosphate kinase 1; Q92551; IP6K1 kinase, ADP-Glo luminescence, 2 h; hits give low values; activity change, % (series mostly up to about 58 µM); actives 0.81% (n = 140,000); AID 1645851; in the data active = activity change below about -25%; note: % is set by controls: 0 for no effect and ±100 for the full control effect
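ADP-Glo luminescence measures ADP made by human IP6K1 during a 2 h RT reaction with ATP/IP6 (mix at 1.3 mM/130 uM); top library doses 57.5 and 19.1 uM final.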
HEK293 viab: cell viability loss counter-screen | actives 0.12% (n = 150,000) | Potency, µM (top dose mostly 57.1 µM), without a hit: at the highest dose activity change, negative = cytotoxicity, most hits filed as cytotoxic | HEK-293-SNCA-luc viability, GF-AFC fluorescence, 24 h | AID 1671193;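 note: potency is the fitted concentration of half-maximal effect; 0% = DMSO-treated cells and -100% = medium-only wells without cells; nearly all actives have a fitted effect of over 30% in size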
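Cytotoxicity counterscreen: after 24 h compound treatment of genome-edited SNCA-luciferase HEK-293 cells, live-cell protease substrate GF-AFC read by fluorescence after 30 min; activity scaled between DMSO (0%) and medium-only (-100%), curves Hill-fitted.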
SNCA expr inhib: SNCA gene expression inhibition. Potency, µM (titrated, usually from 57.2 µM), inactives show at the highest dose activity change, negative = inhibition, most hits filed as inhibitors. actives 0.17% (n = 140,000). AID 1671194. HEK-293 SNCA-luciferase knock-in, luminescence, 24 h;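 note: potency is the fitted concentration of half-maximal effect; plate controls were DMSO cells for no effect and cell-free wells for full effect; nearly all actives have a fitted effect of over 45% in size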
* marks the source's active call; other numbers are inactive results; i = inactive; ? = inconclusive; . = no result given; ! = not confirmed by another sample; [ ] = dose if it differs, or a comment. Unless noted, calls come from the whole dose curve; as a rule, active = well fitted curve in the direction sought with a large enough effect; inconclusive = small, poorly fitted or top-dose-only effect, or another doubt; inactive = no such curve, though single readings can be large; an effect the other way counts as inactive or inconclusive.

SMILES	KDM5B inh	IP6K1 inhibitor	HEK293 viab	SNCA expr inhib
CN(C)CCNC(=O)C(C)(C)Oc1nn(CC2CCOCC2)c2ccccc12	32µM*	0	8%[87.6 µM]	5%[87.6 µM]
COc1ccc(Nc2ccnc(N3CCC(NC(=O)c4ccccn4)CC3)n2)cc1	.	12	-9%[12.5 µM]	5%
COc1ccnc(-c2nnc3ccc(N4C[C@@H](C)O[C@@H](C)C4)nn23)c1	i	-13	-14%[87.6 µM]	-12%[87.6 µM]
C=CCNC(=O)c1cc2cccnn2n1	32µM*	4	-8%[87.6 µM]	33%[87.6 µM]
CC1=C(C(=O)Nc2ccccc2C)C(c2cccs2)n2nc(SCc3cc(C)ccc3C)nc2N1 (stereo not given)	i	0	7%	-6%
Cc1ccc(C(=O)Nc2ccccc2C(F)(F)F)c(Cl)c1	i	.	.	.
Cc1nc(-c2ccccc2OC2CN(C(=O)c3cccc4[nH]ccc34)C2)no1	28µM*	-2	-5%	33%
O=C(NCCc1ccc(Cl)cc1)c1cc(-c2cccc(C(F)(F)F)c2)c2nncn2n1	79µM*	-4	-18%	-20%
Cc1cccc(CNC(=O)NCC2CCN(Cc3ccncc3)C2)c1 (stereo not given)	14µM*	16	-6%	-24%
O=C(c1cc[nH]c(=O)c1)N1CC(F)(F)C[C@H]1c1nc(C2CC2)no1	28µM*	-2	1%	15%
CCCc1nc(Cn2cnc3c2c(=O)n(C)c(=O)n3C)cs1	i	.	.	.
Cc1ccc(C(=O)NCc2nnc3c(-c4nc(C(C)C)no4)cccn23)cc1	?	18	6%	-22%
COc1ccc(-n2cc(CN3CCCC(CO)C3)c(-c3cccc(F)c3)n2)cc1 (stereo not given)	35µM*	-6	-10%	-24%
O=C(NCCc1ccc(Cl)cc1)C1CCN(c2nc3ncccc3o2)CC1	.	2	7%	-17%
COCCCNc1cc(Cl)nc2ccnn12	i	13	-1%[87.6 µM]	40%[87.6 µM]
CCOc1ccc(NC(=O)CSC2=Nc3ccccc3C3=NC(CC(=O)NCc4ccco4)C(=O)N23)cc1 (stereo not given)	?	2	8%	-11%
O=C1COc2ccc(-c3ccncc3)nc2CN1Cc1ccccc1	35µM*	4	-3%[87.6 µM]	8%[87.6 µM]
CN1CCN(c2ccc(-c3nccc4c(=O)cc(N5CCOCC5)oc34)cn2)CC1	?	-17	-22%[87.6 µM]	33%[87.6 µM]
C=CCOc1c(OC)ccc2c1CN(CC)C(=O)CCN2C[C@@H](O)COCc1ccccc1	.	-1	.	.
Cc1ccc(NC(=O)c2ccc(N(Cc3ccccc3)S(C)(=O)=O)cc2)cc1	i	-8	2.8µM*	21%
Cn1c(C(=O)NCCN2CCOCC2)nc2nc(-c3ccccc3)c(Cl)cc21	35µM*	6	10%[87.6 µM]	30%[87.6 µM]
COCCN(C)C[C@@H]1CN(c2cc(C)c3ccc(SC)cc3n2)C[C@@H]1CO	28µM*	5	?	-12%
COc1cc(NC(=O)c2cc3n(n2)CC(c2ccc(Br)cc2)OC3)cc(OC)c1OC (stereo not given)	32µM*	-3	-19%	?
CC1=C(C)C(=O)OC(C(C)C2CCC3C4C5OC5C5(O)CC(OC6OC(CO)C(OC7OC(C)C(O)C(O)C7O)C(O)C6O)CC(O)C5(C)C4CCC23C)C1 (stereo not given)	.	-4	8%[23.9 µM]	.
C[S+](=O)([O-])c1ccc(-c2nc(C(=O)NCc3ccc(F)cc3)n3ccncc23)cc1	i	-14	14%	-3%
SMILES	KDM5B inh	IP6K1 inhibitor	HEK293 viab	SNCA expr inhib
Cc1cccc(NC(=O)Cn2ccn3nc4c(c3c2=O)CCCC4)c1C	28µM*	38	1%	23%
Cc1ccccc1-c1nc2cnccn2c1NCCC(=O)NC1CCCCC1	28µM*	9	29%	14%
O=C(NCCCn1ccnc1)c1ccc(Cl)cc1	i	.	.	.
O=C(NCC1CCCO1)N1CCc2c(nc3cc(-c4ccccc4Cl)[nH]n3c2=O)C1 (stereo not given)	20µM*	25	3%	-19%
Cc1cn2nc(C(=O)Nc3ccc(Cl)cc3)cc2c(N(C)Cc2ccccc2)n1	28µM*	8	3%	15%
Cc1noc(C)c1CO[C@@H]1COCC[C@H]1NC(=O)c1cccc(=O)[nH]1	18µM*	21	-8%	-4%
C[C@@H](NC(=O)c1ccc(Cl)cc1)c1c(-c2ccc(F)cc2)noc1C(=O)O	?	-23	7%[87.6 µM]	13%[87.6 µM]
O=C(Cn1ccn2nc3c(c2c1=O)CCCC3)NCc1ccccc1	25µM*	-14	-1%	?
CN(Cc1csc(-c2ccccc2)n1)C(=O)c1ccc2nccn2c1	?	4	-12%	11%
COc1cccc(CN2CC[C@H]3C(=O)NCCCCCCN(Cc4ccncc4)[C@@H]3C2)n1	20µM*	11	0%	-14%
CC1(C(=O)Nc2cccc3ncccc23)Cc2ccccc2C(=O)O1 (stereo not given)	i	.	.	.
COCCCNC(=O)c1cc(C2CC2)nc2onc(C3CCNC3)c12 (stereo not given)	?	2	1%	47%
Cc1ccc(C(O)Cn2ccn3nc(-c4ccc(F)cc4)cc3c2=O)cc1 (stereo not given)	14µM*	2	5%	-10%
O=C(NCCc1ccccc1)C1CCCCN1Cc1ccc(-c2ccsc2)cc1 (stereo not given)	.	7	-14%	?
CCn1c(=O)c2ccnn2c2ccc(C(=O)O)cc21	22µM*	-12	-1%	-17%
COCCn1c(SCc2ccc(OC)c(F)c2)nnc1-c1cccc(C)c1	i	.	.	.
CCCNC(=S)Nc1cc(C(=O)OC)cc(C(=O)OC)c1	i	.	.	.
CC(C)c1noc(-c2cccn3c(CNC(=O)c4ccccn4)nnc23)n1	25µM*	14	-10%	?
CCN(Cc1noc(CC(C)C)n1)C(=O)c1cnc(-c2ccccn2)[nH]c1=O	7.9µM*	9	-17%	-12%
CCC(C)CC(=O)OC1C(=O)C(CO)=CC(O)C1C(C)C (stereo not given)	.	-8	19µM*	.
Cc1ccccc1C(=O)N1CC(N2C(=O)c3c(c(C)nn3-c3ccccc3)C2C)C1 (stereo not given)	.	-3	.	.
Cc1cn2nc(C(=O)Nc3ccc(F)c(C)c3)cc2c(N2CCSCC2)n1	32µM*	-5	-17%	-15%
Cc1ccc(-c2ccnc(N3CCC(N(C)Cc4ccon4)CC3)n2)c(C)n1	?	-16	3%	8%
COc1ccc(S(=O)(=O)NC[C@@H]2C=C(C)[C@H](CC(=O)N3CCN(c4ccccn4)CC3)C[C@H]2C(C)C)cc1	28µM*	-4	?	?
CCn1c(SCC(=O)Nc2cccc(C(F)(F)F)c2)nnc1-c1cc2ccccc2o1	i	.	.	.
Cn1ccc2c(C(=O)NCCC(N)=O)nc(-c3ccccc3C(F)(F)F)cc21	i	-12	1%[87.6 µM]	10%[87.6 µM]
COCCNc1ncccc1-c1noc([C@@H]2CCCN2Cc2ccco2)n1	28µM*	-6	-8%[87.6 µM]	-21%[87.6 µM]
